For eight compounds, composite z-score, z-score and composite Z-score results are on record in PubChem BioAssay.

The subject of experiment [1] is Human papillomavirus type 1a protein E7 (residues 44-93). In words: HPV1a E7 fragment binders on microarrays, primary screen, biochemical, small-molecule microarray, residues 44-93, 635 nm fluorescence (AID 1108).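 Also: E7 fragment applied at 1 µg/mL in TBST for 1 h at 4 C; score combines spot fluorescence with its signal to noise ratio.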 Conditions: small-molecule microarray binding, fluorescence 635 nm; higher = more signal.
A short description of experiment [2]: modulators of HCV replicon luciferase signal, primary screen, HCV replication inhibitor project, Huh7 cells, luciferase reporter (AID 1109).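 Also: huh7 hepatoma cells harbouring a luciferase neomycin HCV replicon reporter; luciferase luminescence as measure of HCV replicon replication; test concentration not given here.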 The following applies: 48 h, higher = more signal.
Experiment [3] addresses Left-right determination factor 2 (Homo sapiens) (UniProt O00292). In words: LEFTY2 binders on small-molecule microarrays, primary screen, biochemical, small-molecule microarray, 635 nm fluorescence scan (AID 1110). Conditions: LEFTY2 binding, higher = more signal.
Experiment [4] concerns the target Calmodulin-1 (Homo sapiens) (UniProt P0DP23). In words: CALM1 binders on microarrays, EGTA buffer, profiling panel, biochemical, small-molecule microarray, Cy5-labelled CALM1 (AID 1111).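 Also: labelled calmodulin applied in Tris saline Tween buffer holding calcium plus EGTA and DTT.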 The following applies: Cy5-CALM1 binding fluorescence, higher = more signal.
Experiment [5] shares this target. The experiment in a line: calcium-bound CALM1 binders on microarrays, profiling panel, artefact control for SMM control-protein annotation, biochemical, small-molecule microarray, Cy5-labelled CALM1, plus calcium (AID 1112).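 Also: score merges spot fluorescence with signal to noise from triplicate slides.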 The following applies: Cy5-CALM1 binding fluorescence, higher = more signal.
Experiment [6] in a line: small-molecule microarray binders of probe aWnt5a, primary screen, biochemical, biotinylated probe, 635/667 nm fluorescence (AID 1113).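 Also: score merges 667 nm fluorescence intensity with signal-to-noise per printed feature.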 Conditions: higher = more signal.
A short description of experiment [7]: small-molecule microarray binders of probe aShh, primary screen, biochemical, biotinylated probe, 635/667 nm fluorescence (AID 1114).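 Also: probe is biotin-labelled aShh protein from a stem cell growth factor screen; measures binding of labelled protein to compounds printed on the slide; score merges feature fluorescence at 667 nm with signal-to-noise.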 Conditions: higher = more signal.
The nature of experiment [8]: small-molecule microarray binders of probe aNog, primary screen, biochemical, biotinylated probe, 635/667 nm fluorescence (AID 1115).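 Also: probe is biotinylated aNog protein used at 0.15 µg/mL for 1 h at 4 C; z-score combines 667 nm fluorescence of each spot with its signal to noise.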 The following applies: higher = more signal.
Experiment [9] concerns the target Torsin-1A-interacting protein 1 (Homo sapiens) (UniProt Q5JTV8). The experiment in a line: LAP1 binders from COS7 cell lysate, primary screen, small-molecule microarray, 635/667 nm fluorescence (AID 1116). The following applies: COS7-hLAP1 lysate binding, 635 nm fluorescence, higher = more signal.
Experiment [10] deals with Alpha-bungarotoxin (Bungarus multicinctus) (UniProt P60615). In words: alpha-bungarotoxin binders on microarray, profiling panel, artefact control for SMM control protein annotation, biochemical, small-molecule microarray, Alexa647 label, 635/667 nm fluorescence (AID 1117). Conditions: alpha-BTX-A647 binding fluorescence, higher = more signal.
Chain of Alpha-bungarotoxin (Bungarus multicinctus) (P60615 whole entry, looked up): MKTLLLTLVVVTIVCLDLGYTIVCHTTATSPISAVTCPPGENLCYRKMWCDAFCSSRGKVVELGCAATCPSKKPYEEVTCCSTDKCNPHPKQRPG
The target of experiment [11] is Albumin (Bos taurus) (UniProt P02769). In words: bovine serum albumin binders on microarray, profiling panel, artefact control for SMM control protein annotation, biochemical, small-molecule microarray, Alexa647 label, 635/667 nm fluorescence (AID 1118).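 Also: score merges 667 nm emission intensity and signal-to-noise per printed compound spot.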 The following applies: BSA-A647 binding, fluorescence 635 nm, higher = more signal.
Chain of Albumin (Bos taurus) (P02769 whole entry, looked up): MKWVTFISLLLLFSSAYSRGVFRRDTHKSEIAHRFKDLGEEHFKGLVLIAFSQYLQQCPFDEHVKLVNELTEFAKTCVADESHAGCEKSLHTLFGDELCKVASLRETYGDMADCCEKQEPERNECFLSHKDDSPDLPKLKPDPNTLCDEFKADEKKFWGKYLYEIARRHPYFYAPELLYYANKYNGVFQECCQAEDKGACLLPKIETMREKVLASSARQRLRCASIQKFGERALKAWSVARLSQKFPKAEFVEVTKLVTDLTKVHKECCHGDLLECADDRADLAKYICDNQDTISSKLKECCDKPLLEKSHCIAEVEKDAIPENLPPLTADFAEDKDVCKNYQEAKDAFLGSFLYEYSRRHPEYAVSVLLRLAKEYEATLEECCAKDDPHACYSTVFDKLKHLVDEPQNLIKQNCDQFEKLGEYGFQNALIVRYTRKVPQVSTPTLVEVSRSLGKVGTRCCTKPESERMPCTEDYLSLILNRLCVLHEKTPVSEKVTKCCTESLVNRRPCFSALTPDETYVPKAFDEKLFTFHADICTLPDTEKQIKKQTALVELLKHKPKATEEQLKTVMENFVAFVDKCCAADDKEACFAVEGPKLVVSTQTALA
A short description of experiment [12]: small-molecule microarray binders of probe aXIP, primary screen, biochemical, NeuroSMM set, 635/667 nm fluorescence (AID 1119).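 Also: probe is the protein aXip251-270 applied at 1 µg/mL to compound-printed slides; binding of probe to printed compounds measured as 667 nm fluorescence plus signal to noise.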 The following applies: higher = more signal, called active from +8 up or from −8 down.
Experiment [13] in a line: small-molecule binders of probe aNOTCH3, primary screen, biochemical, small-molecule microarray, 635/667 nm fluorescence (AID 1120).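 Also: probe is a biotin-tagged antibody raised against NOTCH3 rather than NOTCH3 protein; score merges spot fluorescence near 667 nm with spot signal to noise.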 Conditions: higher = more signal.
A short description of experiment [14]: small-molecule binders of probe aNOTCH2, primary screen, biochemical, small-molecule microarray, 635/667 nm fluorescence (AID 1121).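 Also: score merges feature fluorescence read at 667 nm with its signal to noise.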 Conditions: higher = more signal.
The target in experiment [15] is Carbonic anhydrase 2 (Homo sapiens) (UniProt P00918). The experiment in a line: CAII small-molecule binders, profiling panel, biochemical, small-molecule microarray, Alexa647-labelled CAII (AID 1122). Conditions: CAII-A647 binding fluorescence, higher = more signal.
Experiment [16] is described as follows: COS7 lysate on small-molecule microarray, probe aHis, 635 nm (AID 1123).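 Also: z-score combines 667nm fluorescence intensity with signal-to-noise per printed compound spot.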 The following applies: COS7 cell lysate, fluorescence, higher = more signal.
The nature of experiment [17]: compound binding in COS7 lysate, probe aLAP1, primary screen, cell lysate, small-molecule microarray (AID 1124).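 Also: lysate comes from COS7 cells expressing LAP1 and is applied at 0.3 µg/mL; score merges spot fluorescence near 667 nm with signal-to-noise over triplicate slides.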 The following applies: probe aLAP1, fluorescence, higher = more signal.
The subject of experiment [18] is Sam68 (KHDRBS1). The experiment in a line: Sam68 small-molecule binders, primary screen, biochemical, small-molecule microarray, 635 nm fluorescence (AID 1125).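 Also: score merges 667 nm channel intensity with signal to noise over triplicate slides.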 The following applies: small-molecule microarray binding, higher = more signal.
The test system of experiment [19] is Chordin-like protein 2 (CHRDL2). In words: CHRDL2 small-molecule binders, primary screen, biochemical, small-molecule microarray, 635 nm fluorescence (AID 1126).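 Also: printed compound slides probed with Chrdl2 protein at 4 µg/mL for 1 h at 4 C; score merges 667 nm emission intensity with signal to noise over three replicate slides.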 Conditions: small-molecule microarray binding, fluorescence 635 nm; higher = more signal.
The target in experiment [20] is Concanavalin-A (Canavalia ensiformis) (UniProt P02866). In words: ConA small-molecule binders, primary screen, artefact control for SMM control protein annotation, biochemical, small-molecule microarray, Alexa647 label, 635 nm (AID 1127).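 Also: z combines 667 nm emission intensity with signal-to-noise across three replicate slides.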 Conditions: ConA-A647 binding fluorescence, higher = more signal.
Chain of Concanavalin-A (Canavalia ensiformis) (P02866 whole entry, looked up): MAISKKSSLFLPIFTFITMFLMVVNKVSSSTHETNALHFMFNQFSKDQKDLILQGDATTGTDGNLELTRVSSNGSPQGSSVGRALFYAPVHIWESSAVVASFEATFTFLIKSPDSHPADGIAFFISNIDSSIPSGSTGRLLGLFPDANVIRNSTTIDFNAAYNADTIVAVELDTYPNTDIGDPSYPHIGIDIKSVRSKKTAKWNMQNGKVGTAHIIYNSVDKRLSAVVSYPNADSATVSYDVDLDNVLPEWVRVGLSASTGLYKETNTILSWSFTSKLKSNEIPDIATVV

Calls of active or inactive are those of the source.

Chain of Torsin-1A-interacting protein 1 (Homo sapiens) (Q5JTV8 whole entry, looked up): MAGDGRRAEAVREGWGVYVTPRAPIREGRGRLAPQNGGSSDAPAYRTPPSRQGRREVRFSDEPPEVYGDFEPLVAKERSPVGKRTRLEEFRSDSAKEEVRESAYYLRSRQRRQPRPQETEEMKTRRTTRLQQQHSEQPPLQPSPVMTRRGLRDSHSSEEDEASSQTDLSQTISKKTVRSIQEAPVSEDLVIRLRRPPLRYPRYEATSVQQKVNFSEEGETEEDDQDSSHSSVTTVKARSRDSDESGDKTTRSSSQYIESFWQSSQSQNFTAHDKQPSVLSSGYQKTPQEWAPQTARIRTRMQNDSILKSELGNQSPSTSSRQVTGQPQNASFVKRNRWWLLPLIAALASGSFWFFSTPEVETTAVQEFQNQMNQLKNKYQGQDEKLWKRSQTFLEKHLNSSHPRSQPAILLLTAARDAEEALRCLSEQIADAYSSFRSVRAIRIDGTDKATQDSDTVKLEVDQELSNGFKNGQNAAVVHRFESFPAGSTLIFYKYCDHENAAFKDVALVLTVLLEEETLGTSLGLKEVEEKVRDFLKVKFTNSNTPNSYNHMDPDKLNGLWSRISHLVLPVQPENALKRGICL
Chain of Left-right determination factor 2 (Homo sapiens) (O00292 whole entry, looked up): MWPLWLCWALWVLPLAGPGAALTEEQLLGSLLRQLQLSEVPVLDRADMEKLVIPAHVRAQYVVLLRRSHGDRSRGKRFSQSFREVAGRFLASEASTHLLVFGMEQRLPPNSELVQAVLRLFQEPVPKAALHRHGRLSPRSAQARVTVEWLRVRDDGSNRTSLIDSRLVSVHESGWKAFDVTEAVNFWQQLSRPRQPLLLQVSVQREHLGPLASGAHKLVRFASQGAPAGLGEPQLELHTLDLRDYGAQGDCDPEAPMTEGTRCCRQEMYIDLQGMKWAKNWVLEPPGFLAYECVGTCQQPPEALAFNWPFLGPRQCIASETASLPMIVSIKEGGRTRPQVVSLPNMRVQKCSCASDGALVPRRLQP

In the case of `COc1ccc(C(=O)Nc2ccc(CN3C(=O)[C@@]4(O[C@@H](CC(=O)N5Cc6ccccc6C[C@H]5CO)[C@H]([Si](C)(C)c5ccc(OC)cc5)[C@H]4C)c4ccccc43)cc2)cc1`, the composite z-score in experiment [1] was 1.1; in [3] it was 0.804; in experiment [4] it was 0.0063; in experiment [5] it was -0.613; in experiment [6] it was -0.119; in [7], 0.0121. For the same compound, the composite z-score was -0.24 in experiment [8]; 1.21 in [9]; 1.3 in [10]; 0.604 in experiment [11]; -0.137 in experiment [13]; -0.153 in experiment [14]. Further, the composite z-score was 0.55 in experiment [15]; 2.26 in [16]; 0.226 in [17]; 1.27 in [18]; 1.18 in experiment [19]; 0.965 in experiment [20]. Moreover, the z-score in experiment [2] was -3.84. Moreover, the composite Z-score in [12] was -0.086 (inactive).

As for `C[C@H]1NC(=O)C([C@@H](C)OCc2ccccc2)NC(=O)[C@@]23C(=O)N[C@@H](Cc4ccccc4)C2[C@H](C)[C@@]2(C)O[C@H]2C3/C=C/CC/C=C/CNC1=O` (stereo not given in full), the composite z-score was -0.165 in [1]; 0.416 in experiment [3]; -0.377 in experiment [4]; -0.377 in experiment [5]; 0.0919 in [6]; 0.0815 in experiment [7]. Further, the composite z-score was -0.37 in experiment [8]; 0.26 in experiment [9]; 0.421 in experiment [10]; 0.506 in experiment [11]; -0.0647 in [13]; -0.0131 in experiment [14]. Moreover, the composite z-score was 0.665 in experiment [15]; -0.308 in [16]; 0.03 in [17]; -0.389 in experiment [18]; 0.634 in experiment [19]; -1.38 in [20]. Moreover, the z-score in experiment [2] was -0.631. Further, the composite Z-score in experiment [12] is -0.169 (inactive).

`COC(=O)[C@@]1(Cc2ccc(OC)cc2)[C@H]2c3cc(C(=O)N(C)C)n(Cc4cc(F)c(F)c(F)c4)c3C[C@H]2CN1C(=O)c1ccccc1`: the composite z-score in [1] was 1.43; in [3], 0.159; in experiment [4], 2.29; in experiment [5] it was 1.17; in [6], 0.225; in [7], 0.75. The composite z-score in experiment [8] stood at 1.73; in experiment [9] it was 1.19; in experiment [10], 1.86; in experiment [11], 0.895; in [13] it was 0.578; in experiment [14], 0.212. In addition, the composite z-score in experiment [15] is 0.767; in experiment [16], 2.73; in experiment [17], 0.331; in experiment [18], 1.11; in [19] it was -0.0554; in experiment [20], 1.13. Moreover, the z-score in experiment [2] was -2.04. Further, the composite Z-score in experiment [12] is -0.37 (inactive).

`O=C1OCC=C[C@H]2OC34C=CCN(CCN5CCOCC5)C(=O)[C@H]3N(CCCCCO)C(=O)[C@@H]4[C@@H]12` (stereo not given in full): the composite z-score was -1.19 in [1]; -0.258 in [3]; -0.234 in experiment [4]; -0.953 in experiment [5]; -0.178 in experiment [6]; -0.223 in [7]. Further, the composite z-score was -0.278 in experiment [8]; -0.607 in [9]; 0.396 in [10]; 0.485 in [11]; 0.0694 in [13]; -0.117 in [14]. In addition, the composite z-score in experiment [15] is 0.829; in [16], 2.03; in [17], -0.723; in experiment [18], -0.229; in [19], 0.129; in [20], 0.476. Also, the z-score in [2] is 0.557. Moreover, in [12], the composite Z-score is -0.232 (inactive).

Take `C=CCN1C(=O)[C@@]2(O[C@@H](CCO)[C@H]([Si](C)(C)c3ccc(OC)cc3)[C@H]2C)c2cc(NC(=O)[C@H](C)O)ccc21`: the composite z-score is 1.37 in [1]; 0.256 in experiment [3]; 0.929 in experiment [4]; -0.377 in experiment [5]; 0.0279 in experiment [6]; 0.0639 in experiment [7]. For the same compound, the composite z-score was -0.21 in experiment [8]; 1.2 in [9]; 0.175 in [10]; 0.489 in experiment [11]; -0.0343 in [13]; -0.126 in experiment [14]. Moreover, the composite z-score in experiment [15] is 0.63; in experiment [16] it was 1.68; in [17], 0.231; in experiment [18] it was 1.31; in experiment [19], -0.0585; in [20] it was 0.584. The z-score in [2] is -3.03. The composite Z-score in experiment [12] was 0.0001 (inactive).

With `COCCOC(=O)N1C(=O)[C@@]2(c3ccccc31)[C@H](c1ccc(OCCO)cc1)N1[C@H](c3ccccc3)[C@H](c3ccccc3)OC(=O)[C@H]1[C@@H]2C(=O)NC[C@H](O)c1ccccc1`, the composite z-score in [1] is 1.44; in [3], 0.0792; in [4], 0.718; in [5] it was 0.716; in experiment [6] it was -0.0758; in [7] it was -0.141. Further, the composite z-score in experiment [8] was 0.554; in experiment [9] it was 0.839; in experiment [10] it was 1.92; in experiment [11], 0.128; in experiment [13] it was 0.327; in experiment [14] it was -0.084. The composite z-score in experiment [15] is 0.505; in experiment [16], 1.91; in experiment [17] it was 0.123; in experiment [18], 1.29; in experiment [19], 0.508; in [20], 1.02. Further, the z-score in [2] is -1.95. The composite Z-score in experiment [12] is 0.774 (inactive).

Turning to `CC(C)=CCCC(C)=CC(O)C1C=CC2C(=O)N(c3ccccc3)C(=O)C2N1Nc1ccc([N+](=O)[O-])cc1` (stereo not given), the composite z-score is 1.42 in experiment [1]; -0.183 in experiment [3]; 1.78 in experiment [4]; 0.512 in experiment [5]; -0.0194 in experiment [6]; 0.0952 in [7]. In addition, the composite z-score in experiment [8] was 1.71; in experiment [9], 1.08; in experiment [10], 0.972; in [11], 1.01; in [13], 0.155; in experiment [14], -0.0697. The composite z-score is 0.856 in experiment [15]; 2.77 in experiment [16]; 0.167 in experiment [17]; 1.35 in experiment [18]; -1 in experiment [19]; 1.14 in experiment [20]. Moreover, the z-score in experiment [2] was -0.135. For the same compound, in experiment [12], the composite Z-score was 0.649 (inactive).

For the compound `C=CCOc1ccc([C@@H]2CC=C(C(=O)OCC)[C@H](c3cccc(Br)c3)N2S(=O)(=O)c2ccc(C)cc2)cc1`, the composite z-score in experiment [1] is -1.07; in [3] it was 0.179; in experiment [4], 1.95; in [5], 0.943; in [6] it was -0.0944; in experiment [7], -0.107. For the same compound, the composite z-score in experiment [8] was -0.54; in experiment [9], 0.644; in experiment [10] it was 1.2; in experiment [11] it was 0.64; in experiment [13] it was 0.032; in [14] it was -0.0784. Moreover, the composite z-score in experiment [15] is -0.125; in [16], 0.491; in [17], 0.11; in [18], 0.099; in experiment [19], 0.314; in experiment [20], 0.709. Further, the z-score in experiment [2] was -1.12. Further, the composite Z-score in experiment [12] was 0.0809 (inactive).
